Screen size: about 47,000 compounds; about 1,400 (3%) were called active. Only a selection was taken, and actives are over-represented in it overall. Values without a mark were called inactive. Rule as the data show it: active = inhibition above about 30%; inactive = the rest.
The molecules below were run against Ubiquitin carboxyl-terminal hydrolase 28 (Homo sapiens) (UniProt Q96RU2) (assay: blocks human USP28 ubiquitin-rhodamine cleavage (AID 1645857)). Conditions: purified USP28, Ub-rhodamine cleavage fluorescence, 30 min; at 25 µM; hits give high values.
Ubiquitin carboxyl-terminal hydrolase 28 (Homo sapiens), sequence (Q96RU2 whole entry, looked up): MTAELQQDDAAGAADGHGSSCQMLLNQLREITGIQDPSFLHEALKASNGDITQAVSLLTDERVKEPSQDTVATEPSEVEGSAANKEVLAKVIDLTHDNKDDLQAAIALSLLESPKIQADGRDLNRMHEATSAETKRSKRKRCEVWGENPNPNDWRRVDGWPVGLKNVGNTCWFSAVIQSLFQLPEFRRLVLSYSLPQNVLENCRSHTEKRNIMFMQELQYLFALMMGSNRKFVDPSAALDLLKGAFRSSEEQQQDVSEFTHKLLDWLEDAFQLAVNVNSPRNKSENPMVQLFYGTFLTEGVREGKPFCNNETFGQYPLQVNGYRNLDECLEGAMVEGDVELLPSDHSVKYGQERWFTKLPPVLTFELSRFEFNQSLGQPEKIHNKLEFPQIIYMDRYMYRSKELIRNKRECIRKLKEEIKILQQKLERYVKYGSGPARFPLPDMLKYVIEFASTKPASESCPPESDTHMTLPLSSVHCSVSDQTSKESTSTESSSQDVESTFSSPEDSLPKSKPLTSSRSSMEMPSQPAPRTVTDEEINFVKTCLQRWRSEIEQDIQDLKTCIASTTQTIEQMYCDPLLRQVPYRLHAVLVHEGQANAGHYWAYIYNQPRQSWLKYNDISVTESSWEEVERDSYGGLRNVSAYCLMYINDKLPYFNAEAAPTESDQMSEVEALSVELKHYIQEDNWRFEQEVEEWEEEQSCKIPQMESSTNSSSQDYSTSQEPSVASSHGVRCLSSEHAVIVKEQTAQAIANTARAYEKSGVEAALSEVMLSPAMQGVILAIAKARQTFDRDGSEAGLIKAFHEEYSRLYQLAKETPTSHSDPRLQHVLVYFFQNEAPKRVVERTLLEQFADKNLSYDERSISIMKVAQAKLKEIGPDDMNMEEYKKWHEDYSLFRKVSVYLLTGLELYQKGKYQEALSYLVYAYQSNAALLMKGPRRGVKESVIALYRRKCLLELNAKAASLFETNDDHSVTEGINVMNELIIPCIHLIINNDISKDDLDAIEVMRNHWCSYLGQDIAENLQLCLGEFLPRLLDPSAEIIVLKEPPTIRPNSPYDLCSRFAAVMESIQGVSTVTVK

With `O=C1CSC(c2ccc(F)cc2)c2c(-c3ccccc3)nn(-c3ccccc3)c2N1` (stereo not given) the inhibition was 35.2% (active).

Compared with `O=C(CCCn1c(=O)[nH]c2cc(Cl)ccc2c1=O)N1CCC2(CC1)OCCO2`, `Cc1noc(C)c1CN1CCO[C@H]2C(Cn3cccn3)CC[C@@H]21` (stereo not given in full) is lower in inhibition: 15% for the first, -2.14% for the second.

Compared with `COc1cc(N2CC[C@@H]3[C@@H]2CCN3Cc2cccnc2)ncn1`, `CC(C)(C)n1cc(C(=O)NCC(=O)Nc2ccc(Br)cc2)cn1` is higher in inhibition: -13.3% for the first, 1.73% for the second.

— PubChem BioAssay AID1645857 (Buhrlage Lab, Dana-Farber Cancer Institute and Novartis …, 2021)
